A selection: hits, their analogues and other compounds. The true share with any hit is near 2.4%.
Yeast superoxide = reduction of superoxide in aged yeast, primary screen, HTS | 330,000 compounds, 0.18% hits | S. cerevisiae aged cells, superoxide DHE fluorescence; stronger effect = lower value | superoxide response (% of plate mean), % at 10 µM | AID 2690, 2010;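 active means superoxide response under a set limit, about three screen SD below normal, cut at about 65% in these data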;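 further: yeast aged for seven days with compound at 30 °C before DHE staining; 100% = average MFI of all compound-treated wells on the plate with controls excluded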
PfGluPho inh = PfG6PD enzyme inhibitors, primary screen, biochemical, fluorescence intensity, uHTS | PfGluPho enzyme, NADPH resazurin-diaphorase fluorescence | inhibition, % at 20 µM | 350,000 compounds, 0.78% hits;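 active means inhibition reaching at least a set limit at 20 µM in the primary screen, cut at about 59% in these data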;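 further: 0% = DMSO wells with substrate and 100% = DMSO wells lacking glucose-6-phosphate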
PfM18AAP inh-1 = PfM18AAP inhibitors, malaria aminopeptidase, primary screen, biochemical, QFRET, recombinant enzyme; M18 aspartyl aminopeptidase (Plasmodium falciparum 3D7); H-Glu-NHMec fluorogenic cleavage; inhibition, % at 7.35 µM; 290,000 compounds, 1.2% hits; AID 1822, 2009;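 active means inhibition above the campaign mean inhibition over all tested compounds plus 3 SD, cut at about 28% in these data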;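 further: 0% = plate median of test compound wells and 100% = 2 mM ZnCl2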
APOBEC3A inh = APOBEC3A ssDNA deaminase inhibitors, primary screen, selectivity assay for APOBEC3G inhibitor project, biochemical, FAM/TAMRA oligo cleavage fluorescence | 330,000 compounds, 0.41% hits | recombinant A3A, FAM/TAMRA ssDNA deamination fluorescence | inhibition, % at 20 µM | AID 493011, 2011 | DNA dC->dU-editing enzyme APOBEC-3A (Homo sapiens), P31941;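 active means at least 40% inhibition at 20 µM here, with at most 30% in a related deaminase screen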;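 further: plate controls were A3A with DMSO for no effect and wells lacking A3A enzyme for full effect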
A3G deaminase = APOBEC3G DNA deaminase inhibitors, primary screen, biochemical, fluorescence, single-stranded DNA substrate, uHTS; 330,000 compounds, 0.28% hits; DNA dC->dU-editing enzyme APOBEC-3G (Homo sapiens), Q9HC16; inhibition, % at 20 µM; recombinant A3G, ssDNA deamination FAM/TAMRA fluorescence; AID 493012, 2011;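 active means inhibition of at least 40% at 20 µM, with no more than 30% in the related APOBEC3A deaminase screen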;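 further: plate controls were DMSO wells with A3G for no effect and wells lacking A3G enzyme for full effect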
Target sequence (Q9HC16 whole entry, looked up): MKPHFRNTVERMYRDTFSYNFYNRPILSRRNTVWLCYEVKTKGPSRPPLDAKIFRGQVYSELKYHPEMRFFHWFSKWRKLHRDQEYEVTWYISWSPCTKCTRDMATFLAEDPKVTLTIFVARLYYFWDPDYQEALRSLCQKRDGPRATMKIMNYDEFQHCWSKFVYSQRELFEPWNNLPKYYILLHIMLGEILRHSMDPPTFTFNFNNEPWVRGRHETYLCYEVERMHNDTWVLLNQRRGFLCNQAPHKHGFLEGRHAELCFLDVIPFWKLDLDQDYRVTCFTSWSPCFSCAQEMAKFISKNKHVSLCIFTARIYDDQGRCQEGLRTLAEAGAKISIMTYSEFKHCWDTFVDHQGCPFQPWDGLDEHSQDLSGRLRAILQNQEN
PfM18AAP inh-2 = PfM18AAP inhibitors, malaria aminopeptidase, confirmation, biochemical, QFRET, recombinant enzyme, triplicate; shares compounds with PfM18AAP inh-1; H-Glu-NHMec fluorogenic cleavage; inhibition, % at 7.35 µM; 2,400 compounds, 28% hits;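 active means mean inhibition over replicate wells above the hit cutoff set for the earlier primary screen, cut at about 29% in these data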;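 further: 0% = median of test compound wells and 100% = 2 mM ZnCl2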
CTSL1 counter = cathepsin L1 inhibitors, retest, confirmation, counter-screen for PFM18AAP inhibitor project, biochemical, QFRET, triplicate. shares compounds with PfM18AAP inh-1. 2,400 tested, under 10 active. purified cathepsin L1, Z-Leu-Arg-MCA fluorescence. inhibition, % at 5.96 µM. AID 2178, 2009;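 active means average inhibition across replicates above the hit cutoff set in the earlier primary screen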;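 further: 0% = median of test compound wells and 100% = Z-Phe-Ala-diazomethylketone 1 µM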
* hit, by the source's call; . = no result given.

SMILES | Yeast superoxide | PfGluPho inh | PfM18AAP inh-1 | APOBEC3A inh | A3G deaminase | PfM18AAP inh-2 | CTSL1 counter
COc1ccccc1/C=C/C(=O)OC(C)CN1CCOCC1 (stereo unspecified) | 108 | -2 | 51* | -4 | -5 | -39 | 4
O=C1CCCC/C1=C\Nc1ccc(C(=O)O)c(O)c1 | 106 | 11 | 33* | -3 | -3 | -19 | 2
CCOC(=O)c1ccc2c(c1)NCc1cccc(OC)c1O2 | 132 | 6 | 3 | -5 | -6 | . | .
O=[N+]([O-])c1cc2c(cc1/C=N/n1c(-c3ccccn3)n[nH]c1=S)OCO2 | 90 | 50 | 17 | . | . | . | .
COc1cc(C(=O)NCCC(=O)NC2CCCCC2)cc(OC)c1OC | 111 | 2 | -6 | -5 | -4 | . | .
C=CCn1nnnc1SCC(=O)Nc1ccc(C(=O)OC)cc1 | 96 | 3 | -15 | 3 | -1 | . | .
Nc1nc(Nc2ccc(Cl)cc2)n[nH]1 | 96 | -10 | 32* | -2 | -6 | 0 | -2
FC(F)(F)c1ccccc1NC(=S)Nn1cnnc1 | 93 | 38 | 75* | -12 | -9 | 56* | -2
Cn1cc(P(=O)(N2CCOCC2)N2CCOCC2)cc1P(=S)(N1CCOCC1)N1CCOCC1 | 99 | 45 | 37* | -2 | -2 | -18 | 7
Cc1c2cc(O)c(=O)cc-2oc2cc(O)c(O)cc12 | 69 | 51 | 29* | 76 | 70 | 42* | -1
O=C(NC(=S)NNS(=O)(=O)c1ccccc1)c1ccc([N+](=O)[O-])cc1 | 112 | -3 | 50* | 2 | -3 | -9 | 4
c1ccc(CNc2ncnc3c2cnn3-c2ccccc2)cc1 | 100 | 2 | -5 | 5 | 2 | . | .
Oc1ccc(-c2nc3ccc4ccccc4c3c3c2CCC3)cc1O | 73 | 12 | 47* | -3 | -8 | 32* | -1
Cc1cc(C)n2nc(SCC(=O)Nc3ccccc3)nc2n1 | 103 | -23 | -16 | -1 | -5 | . | .
Cc1ccc(Cl)cc1NC(=O)NCc1cccnc1 | 96 | -4 | -8 | 1 | -9 | . | .
CCN1/C(=C2\C(=O)N(C)C(=S)N2C)C=Cc2cc(C)ccc21 | 99 | 3 | 34* | 1 | -3 | -13 | 5
Cc1ccc(/C=C/C(=O)NN2CCN(C)CC2)cc1 | 97 | 8 | 0 | 1 | -3 | . | .
COc1cccc2c(SCC(=O)N/N=C/c3ccccc3)cc(C)nc12 | 103 | 2 | 3 | 0 | -6 | . | .
Cc1ccc(O)c(N=CC2=C(O)c3ccccc3C2=O)c1 | 109 | 14 | 71* | 0 | 0 | -15 | 5
O=C1CC(c2ccccc2)Cc2nc3nc(C(F)(F)F)nn3cc21 (stereo unspecified) | 104 | 9 | -2 | -12 | -20 | . | .
COc1cc(C(=S)N2CCOCC2)cc(OC)c1OC(=O)Cc1ccc(F)cc1 | 113 | 45 | 36* | 2 | 21 | -8 | 1
CCCN1CCN(C(=O)c2oc3ccccc3c2NC(=O)COc2ccc(OC)cc2)CC1 | 119 | 0 | 1 | -5 | -6 | . | .
O=C1S/C(=C\C=C\c2ccco2)C(=O)N1c1ccccc1 | 101 | 35 | 15 | 17 | 7 | . | .
CCOC(=O)c1ccc(S(=O)(=O)NC2CCC(C)CC2)cc1 (stereo unspecified) | 93 | -5 | . | -1 | -5 | . | .
Cc1ccccc1-c1cc(=O)c2ccccc2o1 | 108 | -6 | . | 0 | -6 | . | .
CC1(C)CC(=O)C=C(NNC(=O)c2ccc(N)cc2)C1 | 91 | -2 | 48* | -4 | -9 | 19 | 3

Screens (PubChem BioAssay)
